Values joined by “and” are separate entries in the source; they are usually repeats but may differ in a detail not shown here. Equal values may be shown once. Inconclusive results are not listed. A call without a number means that no potency is given here. More than one record can exist for a structure, and the calls need not agree. Active and inactive are the calls of the source. Unless noted, the call rests on the fitted dose curve; in most records, active means well fitted curve in the direction sought with a large enough effect; inconclusive means small, poorly fitted or top-dose-only effect, or another doubt; inactive means no such curve, though single readings can be large; an effect the other way counts as inactive or inconclusive.
Legend:
[1] = molecular target: Voltage-gated inwardly rectifying potassium channel KCNH2 (Homo sapiens) (UniProt Q12809); test: qHTS Assay for Small Molecule Inhibitors of the Human hERG Channel Activity (AID 588834); settings: U2OS BacMam hERG, FluxOR thallium flux fluorescence; series mostly up to 46.1 µM;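 further: lower thallium flux fluorescence means stronger hERG block; nearly all actives have a fitted effect of over 50% in size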; further: potency means the concentration at half of the fitted maximal effect
Voltage-gated inwardly rectifying potassium channel KCNH2 (Homo sapiens), sequence (Q12809 whole entry, looked up): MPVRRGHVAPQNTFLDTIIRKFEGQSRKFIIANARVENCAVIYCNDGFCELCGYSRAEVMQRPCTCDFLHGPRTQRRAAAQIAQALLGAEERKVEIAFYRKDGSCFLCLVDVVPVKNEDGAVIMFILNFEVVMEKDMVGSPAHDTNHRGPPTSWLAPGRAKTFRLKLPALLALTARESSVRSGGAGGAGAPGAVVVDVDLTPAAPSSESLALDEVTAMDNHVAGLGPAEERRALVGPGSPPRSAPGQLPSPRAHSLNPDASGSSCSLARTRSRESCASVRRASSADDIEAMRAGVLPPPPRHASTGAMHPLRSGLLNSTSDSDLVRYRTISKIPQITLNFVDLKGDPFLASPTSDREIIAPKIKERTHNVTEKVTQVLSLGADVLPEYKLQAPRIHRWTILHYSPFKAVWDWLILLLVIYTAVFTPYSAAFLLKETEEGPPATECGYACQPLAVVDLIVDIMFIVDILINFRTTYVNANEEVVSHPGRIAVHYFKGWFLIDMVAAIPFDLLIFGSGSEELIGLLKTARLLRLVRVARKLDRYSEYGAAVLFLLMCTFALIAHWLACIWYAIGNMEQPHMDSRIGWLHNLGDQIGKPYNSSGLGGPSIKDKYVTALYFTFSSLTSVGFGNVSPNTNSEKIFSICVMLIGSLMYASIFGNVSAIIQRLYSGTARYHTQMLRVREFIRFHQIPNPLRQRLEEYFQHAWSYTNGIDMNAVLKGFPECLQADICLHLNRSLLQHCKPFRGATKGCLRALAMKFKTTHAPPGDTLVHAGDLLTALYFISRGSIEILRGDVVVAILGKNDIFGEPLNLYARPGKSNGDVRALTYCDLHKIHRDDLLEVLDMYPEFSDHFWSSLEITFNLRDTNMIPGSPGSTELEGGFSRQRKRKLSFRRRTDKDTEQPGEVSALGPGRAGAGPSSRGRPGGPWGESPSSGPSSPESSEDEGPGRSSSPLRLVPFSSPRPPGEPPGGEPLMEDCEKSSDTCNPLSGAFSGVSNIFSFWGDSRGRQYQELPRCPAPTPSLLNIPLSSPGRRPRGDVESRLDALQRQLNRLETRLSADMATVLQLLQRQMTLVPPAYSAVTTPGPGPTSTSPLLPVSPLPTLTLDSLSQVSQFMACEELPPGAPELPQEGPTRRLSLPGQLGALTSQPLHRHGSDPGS
Outline: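 Cells were infected with hERG-BacMam virus for 4 hrs at room temperature, grown overnight, then seeded at 2000/well. After dye loading and roughly 10 min compound treatment, thallium influx was triggered and fluorescence recorded.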

[2] = molecular target: Peroxisome proliferator-activated receptor delta (Homo sapiens) (UniProt Q03181); test: qHTS assay for small molecule agonists of peroxisome proliferator-activated receptor delta signaling (AID 588534; calls by dose curve); settings: HEK293T PPARdelta-UAS-bla, beta-lactamase ratio, 18 h; series mostly up to 76.7 µM
Peroxisome proliferator-activated receptor delta (Homo sapiens), sequence (Q03181 whole entry, looked up): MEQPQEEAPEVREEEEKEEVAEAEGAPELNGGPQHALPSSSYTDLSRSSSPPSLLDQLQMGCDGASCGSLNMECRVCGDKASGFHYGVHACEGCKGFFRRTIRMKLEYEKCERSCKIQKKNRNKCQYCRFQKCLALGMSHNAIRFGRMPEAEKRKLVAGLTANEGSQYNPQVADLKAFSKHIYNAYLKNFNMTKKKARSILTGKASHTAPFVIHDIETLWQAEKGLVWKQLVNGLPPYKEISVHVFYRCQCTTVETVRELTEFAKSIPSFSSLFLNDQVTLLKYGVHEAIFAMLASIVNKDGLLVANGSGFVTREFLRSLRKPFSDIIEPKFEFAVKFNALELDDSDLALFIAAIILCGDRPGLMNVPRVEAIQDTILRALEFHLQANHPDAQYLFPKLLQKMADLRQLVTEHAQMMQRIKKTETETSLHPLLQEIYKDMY
Outline: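 Agonist-mode beta-lactamase reporter readout (CCF4 dye, 2 h at RT) after 18 h at 37 °C exposure to a titration; Hill-equation fitting gave EC50 and maximal response.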

[3] = qHTS assay for small molecule antagonists of peroxisome proliferator-activated receptor delta signaling (AID 588535; active means well fitted inhibition curve with a large enough effect in the signal ratio, with a control signal flat, not every such curve was filed as active; the % refers to the signal ratio;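 on max response: cells co-treated with a PPAR-delta agonist as stimulator during compound exposure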); settings: HEK293T PPARd-UAS-bla, beta-lactamase FRET ratio, 18 h; 460 nm channel
Outline: (§1)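 Titrations were run on PPAR-delta-UAS-bla HEK293T cells in charcoal/dextran-stripped serum, incubated 18 h at 37 C. CCF4 fluorescence (460/530 nm) after 2 h RT; Hill equation yields IC50 and maximal response.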

[4] = molecular target: Peroxisome proliferator-activated receptor delta (Homo sapiens) (UniProt Q03181); test: as above; settings: HEK293T PPARd-UAS-bla, beta-lactamase FRET ratio, 18 h; series mostly up to 76.7 µM
Outline: as §1

[5] = molecular target: Peroxisome proliferator-activated receptor gamma (Homo sapiens) (UniProt P37231); test: qHTS assay for small molecule agonists of peroxisome proliferator-activated receptor gamma signaling (AID 588536; active means well fitted curve in the direction sought with a large enough effect in the signal ratio, with a control signal flat, not every such curve was filed as active; the % refers to the signal ratio); settings: HEK293 PPARg-UAS-bla, beta-lactamase ratio, 16 h, percent of rosiglitazone response, DMSO as zero; series mostly up to 76.7 µM
Peroxisome proliferator-activated receptor gamma (Homo sapiens), sequence (P37231 whole entry, looked up): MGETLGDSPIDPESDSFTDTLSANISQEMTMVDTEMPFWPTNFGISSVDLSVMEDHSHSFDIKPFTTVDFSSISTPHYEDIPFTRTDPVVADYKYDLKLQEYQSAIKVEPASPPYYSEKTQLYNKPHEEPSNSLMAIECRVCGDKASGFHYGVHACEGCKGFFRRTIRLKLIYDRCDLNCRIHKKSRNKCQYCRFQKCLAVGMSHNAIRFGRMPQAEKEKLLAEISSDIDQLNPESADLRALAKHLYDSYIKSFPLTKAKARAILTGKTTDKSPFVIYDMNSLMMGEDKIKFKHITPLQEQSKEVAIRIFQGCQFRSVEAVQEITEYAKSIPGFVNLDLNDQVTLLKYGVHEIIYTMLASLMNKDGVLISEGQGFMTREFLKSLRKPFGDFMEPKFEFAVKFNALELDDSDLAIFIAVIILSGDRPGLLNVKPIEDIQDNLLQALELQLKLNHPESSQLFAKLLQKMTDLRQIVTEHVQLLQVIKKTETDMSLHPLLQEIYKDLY
Outline: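 This is an agonist-mode beta-lactamase reporter assay in HEK293 PPAR-gamma-UAS-bla cells with 1% charcoal/dextran FBS. Compound titrations ran 16 h at 37 C before CCF4 detection. EC50 and efficacy are Hill fits scaled to 2 uM rosiglitazone (100%) and DMSO basal.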

[6] = molecular target: Vitamin D3 receptor (Homo sapiens) (UniProt P11473); test: qHTS assay for small molecule antagonists of vitamin D receptor signaling (AID 588541; calls by dose curve;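 further: receptor activated by calcitriol during compound treatment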); settings: HEK293T VDR-UAS-bla, beta-lactamase ratio, antagonist mode; series mostly up to 76.7 µM
Vitamin D3 receptor (Homo sapiens), sequence (P11473 whole entry, looked up): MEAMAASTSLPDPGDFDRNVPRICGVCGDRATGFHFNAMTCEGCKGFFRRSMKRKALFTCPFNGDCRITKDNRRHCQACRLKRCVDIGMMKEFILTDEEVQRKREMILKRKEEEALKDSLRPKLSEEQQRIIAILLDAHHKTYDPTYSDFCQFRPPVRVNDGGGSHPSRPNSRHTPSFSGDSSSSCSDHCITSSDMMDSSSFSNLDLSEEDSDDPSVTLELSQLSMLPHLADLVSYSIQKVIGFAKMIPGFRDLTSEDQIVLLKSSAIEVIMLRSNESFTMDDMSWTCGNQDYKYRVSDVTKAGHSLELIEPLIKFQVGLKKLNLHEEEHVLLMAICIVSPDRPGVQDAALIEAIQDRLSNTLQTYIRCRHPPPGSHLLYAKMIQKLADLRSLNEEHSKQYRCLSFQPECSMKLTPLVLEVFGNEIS
Outline: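 Antagonist-mode beta-lactamase reporter assay: HEK293T VDR-UAS-bla cells were exposed to titrated compound alongside 1-alpha,25-dihydroxyvitamin D3 at 3 nM final for 16 h. Values were normalized to the 50 nM agonist control and DMSO basal, with IC50 and efficacy from Hill equation fits.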

[7] = qHTS assay for small molecule antagonists of retinoid X receptor alpha signaling (AID 588546; active means well fitted inhibition curve with a large enough effect in the signal ratio, with a control signal flat, not every such curve was filed as active; the % refers to the signal ratio;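 further: cells stimulated with 9-cis-retinoic acid as agonist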); settings: HEK293T RXRa-UAS-bla, beta-lactamase ratio, antagonist mode; measured here: W530 green channel, cytotoxicity proxy
Outline: (§2)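 Beta-lactamase reporter inhibition, read as CCF4 fluorescence ratio (ex 405, em 460/530 nm) after 2 h at RT. HEK293T UAS-bla cells, 2500/well, were stimulated with 9-cis-RA at 500 or 100 nM final alongside test compound for 18 h at 37 C.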

[8] = molecular target: Retinoic acid receptor RXR-alpha (Homo sapiens) (UniProt P19793); test: as above; settings: HEK293T RXRa-UAS-bla, beta-lactamase ratio, antagonist mode
Retinoic acid receptor RXR-alpha (Homo sapiens), sequence (P19793 whole entry, looked up): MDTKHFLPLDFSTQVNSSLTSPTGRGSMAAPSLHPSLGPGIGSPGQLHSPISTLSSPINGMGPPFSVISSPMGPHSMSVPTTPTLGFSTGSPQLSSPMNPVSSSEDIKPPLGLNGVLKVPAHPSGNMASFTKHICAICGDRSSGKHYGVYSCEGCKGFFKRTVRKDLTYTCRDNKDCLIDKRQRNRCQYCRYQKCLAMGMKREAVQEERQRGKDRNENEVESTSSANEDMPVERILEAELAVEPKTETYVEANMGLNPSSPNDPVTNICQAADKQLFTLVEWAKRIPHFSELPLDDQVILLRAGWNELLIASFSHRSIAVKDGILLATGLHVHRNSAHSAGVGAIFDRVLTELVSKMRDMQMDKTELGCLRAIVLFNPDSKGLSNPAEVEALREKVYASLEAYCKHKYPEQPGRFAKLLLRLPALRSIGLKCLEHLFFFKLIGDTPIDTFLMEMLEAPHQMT
Outline: as §2

[9] = molecular target: Luciferin 4-monooxygenase (Photinus pyralis) (UniProt P08659); test: Biochemical firefly luciferase enzyme assay for NPC (AID 624030); further: nearly all actives have a fitted effect of over 70% in size; further: potency means the concentration at half of the fitted maximal effect; settings: purified P. pyralis luciferase, luminescence, 5 min; series mostly up to 58.6 µM
Luciferin 4-monooxygenase (Photinus pyralis), sequence (P08659 whole entry, looked up): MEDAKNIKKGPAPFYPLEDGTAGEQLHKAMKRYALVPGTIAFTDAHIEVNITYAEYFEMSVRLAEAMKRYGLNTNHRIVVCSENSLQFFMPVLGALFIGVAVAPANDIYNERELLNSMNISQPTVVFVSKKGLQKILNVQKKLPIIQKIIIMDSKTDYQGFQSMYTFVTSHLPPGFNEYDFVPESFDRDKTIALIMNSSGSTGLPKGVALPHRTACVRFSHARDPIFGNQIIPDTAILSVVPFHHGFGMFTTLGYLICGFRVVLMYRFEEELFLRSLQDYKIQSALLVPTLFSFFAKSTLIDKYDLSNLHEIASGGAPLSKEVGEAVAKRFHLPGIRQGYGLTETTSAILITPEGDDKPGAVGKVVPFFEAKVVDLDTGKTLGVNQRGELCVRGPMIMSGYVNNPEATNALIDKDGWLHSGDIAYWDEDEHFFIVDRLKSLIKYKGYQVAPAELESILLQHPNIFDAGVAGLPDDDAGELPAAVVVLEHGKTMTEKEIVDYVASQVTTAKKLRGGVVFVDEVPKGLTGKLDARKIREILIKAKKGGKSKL
Outline: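 Direct inhibition of firefly luciferase enzyme (10 nM final, 50 mM Tris Acetate) assessed by luminescence within 5 minutes. Percent activity scaled between DMSO and PTC124 positive control, with concentration-effect curves classified by fit quality and response.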

[10] = S16 Schwann cell viability assay (CellTiter-Glo assay) (AID 624031); settings: S16 rat Schwann cells viability, 24 h; series mostly up to 57.5 µM; further: nearly all actives have a fitted effect of over 70% in size; further: potency means the concentration at half of the fitted maximal effect
Outline: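 CellTiter-Glo ATP luminescence counter-screen in untransfected S16 rat Schwann cells, 24h compound exposure at 37 degree Celsius after overnight seeding (500-750 cells/well); response scaled between cell-free wells and DMSO (0% activity), curves classed by r2 and magnitude.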

[11] = molecular target: Vitamin D3 receptor (Homo sapiens) (UniProt P11473); test: qHTS assay for small molecule agonists of vitamin D receptor signaling (AID 588543; calls by dose curve); settings: HEK293T VDR-UAS-bla, beta-lactamase ratio, 16 h; series mostly up to 76.8 µM
Outline: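 qHTS in agonist mode: compound titrations stimulate a VDR-driven β-lactamase reporter in HEK293T cells over 16 h at 37 °C. Response normalized to 50 nM 1α,25-dihydroxyvitamin D3 = 100%, DMSO = 0%; Hill fitting gives EC50 and maximal response.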

[12] = S16 Schwann cell PMP22 intronic element firefly luciferase assay (AID 624032); settings: S16 rat Schwann cells, PMP22 element FLuc, 24 h; series mostly up to 57.5 µM; further: nearly all actives have a fitted effect of over 30% in size; further: potency means the concentration at half of the fitted maximal effect
Outline: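 Luciferase reporter of PMP22 intronic-element expression in stably transfected S16 rat Schwann cells, read by ONE-Glo luminescence after 24 h compound exposure at 37 C. Activity scaled between DMSO (0%) and positive-control PTC124; concentration-effect curves quality-classified.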

Compound: CC(C)=C[C@@H]1[C@@H](C(=O)OCc2coc(Cc3ccccc3)c2)C1(C)C
- Potency [1]: inactive

Compound: C/C=C/c1ccc(O)c(OC)c1
- outcome [2]: inactive

Compound: COP(=S)(OC)Oc1ccc(Sc2ccc(OP(=S)(OC)OC)cc2)cc1
- outcome [2]: inactive
- max response [3]: -0.163%
- Potency [4]: inactive
- outcome [5]: inactive
- outcome [6]: inactive
- max response [7]: -1.68%
- max response [8]: -19.4% (inactive)
- Potency [1]: inactive
- Potency [9]: 25.6 µM (active)
- Potency [10]: inactive

Compound: C=C[C@@]1(C)CC(=O)[C@]2(O)[C@@]3(C)[C@@H](O)CCC(C)(C)[C@@H]3[C@H](O)[C@H](OC(C)=O)[C@@]2(C)O1
- outcome [2]: inactive

Compound: FC(F)(F)C(Cl)Br (configuration not stated)
- outcome [2]: inactive

Compound: C#C[C@]1(O)CC[C@H]2[C@@H]3CCc4cc(O)ccc4[C@H]3CC[C@@]21C
- outcome [2]: inactive

Compound: CCCCCCCCCCCC[N+](C)(C)CCOc1ccccc1
- outcome [2]: inactive
- outcome [6]: inactive
- outcome [11]: inactive
- Potency [1]: 2.82 µM (active) and 5.01 µM (active)
- Potency [9]: inactive
- Potency [10]: 32.2 µM (active)
- Potency [12]: 25.6 µM (active)

Compound: C#C[C@]1(O)C=C[C@H]2[C@@H]3CCC4=CC(=O)CC[C@@H]4[C@H]3CC[C@@]21CC
- Potency [1]: inactive

Compound: CCN(CC)CCOC(=O)C(C)(c1ccccc1)c1ccccc1
- Potency [1]: 3550 nM (active)
- Potency [9]: inactive
- Potency [10]: inactive
- Potency [12]: inactive

Compound: NC(=O)OCCCc1ccccc1
- Potency [1]: inactive
- Potency [9]: inactive
- Potency [10]: inactive
- Potency [12]: inactive

Compound: C#C[C@]1(O)CC[C@H]2[C@@H]3CCC4=CC(=O)CCC4=C3C=C[C@@]21CC
- Potency [1]: inactive
- Potency [9]: inactive

Compound: C[N+](C)(C)CCOC(=O)C(O)(c1ccccc1)c1ccccc1
- Potency [1]: inactive
- Potency [9]: inactive
- Potency [10]: inactive
- Potency [12]: inactive

Compound: CCCC(C)C1(CC)C(=O)N=C(S)NC1=O (configuration not stated)
- Potency [1]: inactive

Compound: CC(C)[N+](C)(CCC(C(N)=O)(c1ccccc1)c1ccccc1)C(C)C
- Potency [1]: inactive
- Potency [9]: inactive
- Potency [10]: inactive
- Potency [12]: inactive

Compound: C[N+]1(C)[C@@H]2CC[C@H]1CC(OC(=O)C(CO)c1ccccc1)C2 (some centres not stated)
- Potency [1]: inactive

Compound: CCC1(c2cccc(O)c2)CCCCN(C)C1 (configuration not stated)
- Potency [1]: inactive

Compound: C=CCN1CC[C@]23CCCC[C@H]2[C@H]1Cc1ccc(O)cc13
- Potency [1]: inactive

Compound: Oc1ccc2[nH]cc(CCCCN3CC=C(c4ccccc4)CC3)c2c1
- Potency [1]: 1260 nM (active)
- Potency [9]: inactive
- Potency [10]: inactive
- Potency [12]: 9.07 µM (active)

Compound: CN(C)c1ccc(C(=C2C=CC(=[N+](C)C)C=C2)c2ccccc2)cc1
- Potency [1]: inactive

Compound: O=C1NCN(c2ccccc2)C12CCN(CCCOc1ccc(F)cc1)CC2
- Potency [1]: 355 nM (active)
- Potency [9]: inactive
- Potency [10]: inactive

Compound: CCN(Cc1ccc(Cl)nc1)/C(=C/[N+](=O)[O-])NC
- Potency [1]: inactive
- Potency [9]: inactive
- Potency [10]: inactive
- Potency [12]: inactive

Compound: NCc1cccnc1
- Potency [1]: inactive
- Potency [9]: inactive
- Potency [10]: inactive

Compound: CN(C)C(=O)Oc1cc(OC(=O)N(C)C)cc(C(O)CNC(C)(C)C)c1 (configuration not stated)
- Potency [1]: inactive

Compound: NC(=O)CN1CCCC1=O
- Potency [1]: inactive
- Potency [9]: inactive
- Potency [10]: inactive
- Potency [12]: inactive

Compound: CC(N)C(=O)OC(C)(C)Cc1ccc(Cl)cc1 (configuration not stated)
- Potency [1]: inactive

Compound: CC(C)(C)OC(=O)c1ncn2c1[C@@H]1CCCN1C(=O)c1c(Br)cccc1-2
- Potency [1]: inactive
- Potency [9]: inactive
- Potency [10]: inactive
- Potency [12]: inactive

Compound: CC1=C2[C@H]3OC(=O)[C@@H](C)[C@@H]3CC[C@@]2(C)C=CC1=O
- Potency [1]: inactive

Compound: CCS(=O)(=O)C(C)(C)S(=O)(=O)CC
- Potency [1]: inactive
- Potency [9]: inactive
- Potency [10]: inactive
- Potency [12]: inactive

Compound: Cc1ncc2n1-c1ccc(Cl)cc1C(c1ccccc1F)=NC2
- Potency [1]: inactive
- Potency [9]: inactive
- Potency [10]: inactive

Compound: NC(N)=N/N=C/c1c(Cl)cccc1Cl
- Potency [1]: inactive

Compound: CN1C(=O)CN=C(c2ccccc2)c2cc([N+](=O)[O-])ccc21
- Potency [1]: inactive
- Potency [9]: inactive
- Potency [10]: inactive
- Potency [12]: inactive

Compound: Clc1ccc(C(OCCN2CCCCC2)c2ccccc2)cc1 (configuration not stated)
- Potency [1]: 891 nM (active)

Compound: OC(O)C(Cl)(Cl)Cl
- Potency [1]: inactive
- Potency [9]: inactive
- Potency [10]: inactive

Compound: Nc1ccc(N)cc1
- Potency [1]: inactive

Compound: COc1ccc(CN2CCNCC2)c(OC)c1OC
- Potency [1]: inactive
- Potency [9]: inactive
- Potency [10]: inactive
- Potency [12]: inactive

Compound: COc1ccc(C(=O)N2CCCC2=O)cc1
- Potency [1]: inactive
- Potency [9]: inactive
- Potency [10]: inactive
- Potency [12]: inactive

Compound: CCOC(=O)NC(O)C(Cl)(Cl)Cl (configuration not stated)
- Potency [1]: inactive
- Potency [9]: inactive
- Potency [10]: inactive
- Potency [12]: inactive

Compound: CC(C)C(Br)C(=O)NC(N)=O (configuration not stated)
- Potency [1]: inactive
- Potency [9]: inactive
- Potency [10]: inactive

Compound: ClC1=C(Cl)C2(Cl)C(CBr)CC1(Cl)C2(Cl)Cl (configuration not stated)
- Potency [1]: 22400 nM (active)
- Potency [9]: inactive
- Potency [10]: inactive

Compound: C[C@@H]1CN(C2CCC(C#N)(c3ccc(F)cc3)CC2)CC[C@]1(C(=O)O)c1ccccc1 (some centres not stated)
- Potency [1]: inactive

Compound: CC(C)(O)C(Cl)(Cl)Cl
- Potency [1]: inactive
- Potency [9]: inactive
- Potency [10]: inactive
- Potency [12]: inactive

Compound: C[C@]12C=CC(=O)C=C1CC[C@@H]1[C@@H]2CC[C@@]2(C)[C@H]1CC[C@]2(C)O
- Potency [1]: inactive
- Potency [9]: inactive
- Potency [10]: inactive
- Potency [12]: inactive

Compound: CC(C)NCC(O)c1ccc(N)c(C#N)c1 (configuration not stated)
- Potency [1]: inactive
- Potency [9]: inactive
- Potency [10]: inactive
- Potency [12]: inactive

Compound: CN(C)CCc1c[nH]c2ccc(O)cc12
- Potency [9]: inactive

Compound: O=C(O)CNC(=O)c1ccccc1I
- Potency [9]: inactive

Compound: Cc1nnc2n1-c1sc(CCC(=O)N3CCOCC3)cc1C(c1ccccc1Cl)=NC2
- Potency [9]: inactive

Compound: CC1N=C(N)OC1c1ccccc1 (configuration not stated)
- Potency [9]: inactive

Compound: CN1C[C@@H](NS(=O)(=O)N(C)C)C[C@@H]2c3cccc4c3c(cn4C)C[C@H]21
- Potency [1]: inactive
- Potency [9]: inactive
- Potency [12]: inactive

Compound: c1cc2c(c(N3CCNCC3)c1)OCCO2
- Potency [1]: inactive
- Potency [9]: inactive
- Potency [10]: inactive
- Potency [12]: inactive

Compound: O=C(CCCN1CCC(n2c(=O)[nH]c3ccccc32)CC1)c1ccc(F)cc1
- Potency [1]: 355 nM (active)
- Potency [9]: inactive
- Potency [10]: inactive
- Potency [12]: inactive

Compound: c1ccc(CCNc2nc(-c3ccccc3)cs2)cc1
- Potency [9]: 1.61 µM (active)

Compound: CC(Cc1ccc2c(c1)OCO2)NO (configuration not stated)
- Potency [9]: inactive

Compound: COC(=O)C1=CCCN(C)C1
- Potency [1]: inactive
- Potency [9]: inactive
- Potency [10]: inactive
- Potency [12]: inactive

Source: PubChem BioAssay (NCATS)
